Unmarked numbers belong to inactive results. Records with an inconclusive call do not appear. The list shows a part of the results. Calls of active or inactive are those of the source. The call rests on the fitted dose curve; in most records, active means well fitted curve in the direction sought with a large enough effect; inconclusive means small, poorly fitted or top-dose-only effect, or another doubt; inactive means no such curve, though single readings can be large; an effect the other way counts as inactive or inconclusive.

The results in this text go back to PubChem BioAssay (NCATS).

Assay [1] concerns the target Cytochrome P450 3A4 (Homo sapiens) (UniProt P08684). Description: qHTS Assay for Inhibitors and Substrates of Cytochrome P450 3A4 (AID 884). Further: potency means the concentration at half of the fitted maximal effect; nearly all actives have a fitted effect of over 50% in size. The conditions noted are these: recombinant CYP3A4, Luciferin-PPXE luminescence; series mostly up to 57.1 µM. In a few lines: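 20 nM human CYP3A4 with 25 uM Luciferin-PPXE (at KM) in 200 mM KPO4, preincubated 10 min with compound; NADPH regeneration started a 60 min RT reaction. Luciferin detected by luminescence, normalized to 57 uM ketoconazole as full inhibition.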

The target is the same in assay [2]. Description: qHTS Assay for Activators of Cytochrome P450 3A4 (AID 885). Further: nearly all actives have a fitted effect of over 65% in size. The conditions noted are these: recombinant CYP3A4, Luciferin-PPXE luminescence, 60 min; series mostly up to 57.1 µM. A digest of the protocol:
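Human CYP3A4 (20 nM) with Luciferin-PPXE at 25 uM (its KM) in 200 mM KPO4; 10 min compound preincubation, then NADPH regeneration and 60 min reaction at RT. Luciferin read by luminescence; normalized to 57 uM ketoconazole full inhibition.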
In general terms: qHTS replaces the single test concentration by a dilution series.

The target of assay [3] is Rap guanine nucleotide exchange factor 3 (Homo sapiens) (UniProt O95398). Description: Confirmatory qHTS for antagonist of cAMP-regulated guanine nucleotide exchange factor 3 (EPAC1) (AID 1645880). Further: nearly all actives have a fitted effect of over 55% in size. Further: potency means the concentration at half of the fitted maximal effect.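 On activity, negative = inhibition: plate controls were DMSO only for no effect and full effect of the ATA control for full effect.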 The conditions noted are these: EPAC1 Rap1B-BODIPY-GDP exchange, fluorescence; activity, negative = inhibition: at 115 µM (top of the series). In a few lines: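 Nucleotide exchange uses 100 nM EPAC1, 250 nM RAP1B-BODIPY-GDP and 50 uM GDP, with compounds in a concentration-titration series. After 5 min at room temperature, fluorescence (480 nm ex/540 nm em) is read every 5 min for 30 min. Data are normalized to control ATA and DMSO.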
Sequence of Rap guanine nucleotide exchange factor 3 (Homo sapiens) (O95398 whole entry, looked up): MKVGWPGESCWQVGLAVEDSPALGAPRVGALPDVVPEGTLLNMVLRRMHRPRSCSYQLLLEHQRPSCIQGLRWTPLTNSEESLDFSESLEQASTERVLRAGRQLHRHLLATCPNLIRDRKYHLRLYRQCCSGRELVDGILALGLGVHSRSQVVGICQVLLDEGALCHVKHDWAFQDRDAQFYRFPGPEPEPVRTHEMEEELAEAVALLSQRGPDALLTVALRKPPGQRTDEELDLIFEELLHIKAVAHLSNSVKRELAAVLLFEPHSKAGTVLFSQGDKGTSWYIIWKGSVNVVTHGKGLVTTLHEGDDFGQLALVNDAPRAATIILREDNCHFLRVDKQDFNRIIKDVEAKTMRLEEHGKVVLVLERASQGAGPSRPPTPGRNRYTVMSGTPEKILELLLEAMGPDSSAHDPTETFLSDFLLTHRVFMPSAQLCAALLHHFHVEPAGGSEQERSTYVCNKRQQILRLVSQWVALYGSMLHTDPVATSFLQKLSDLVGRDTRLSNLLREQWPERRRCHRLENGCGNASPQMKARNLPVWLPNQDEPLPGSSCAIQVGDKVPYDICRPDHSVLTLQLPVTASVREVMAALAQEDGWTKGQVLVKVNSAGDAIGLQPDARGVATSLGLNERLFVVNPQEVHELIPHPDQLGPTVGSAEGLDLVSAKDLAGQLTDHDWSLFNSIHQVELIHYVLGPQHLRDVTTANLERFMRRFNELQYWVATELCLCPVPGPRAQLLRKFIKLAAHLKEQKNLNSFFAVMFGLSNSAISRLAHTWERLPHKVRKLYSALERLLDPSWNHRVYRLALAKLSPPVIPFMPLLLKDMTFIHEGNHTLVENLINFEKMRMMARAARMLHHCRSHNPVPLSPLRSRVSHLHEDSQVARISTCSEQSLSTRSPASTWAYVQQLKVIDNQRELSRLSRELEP

Assay [4] shares this target. Put plainly: Confirmatory qHTS for agonist of cAMP-regulated guanine nucleotide exchange factor 3 (EPAC1) (AID 1645881).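 Further: EPAC1 catalysed release of BODIPY-GDP from Rap1B seen as fluorescence loss; 100% = effect of cAMP agonist control; nearly all actives have a fitted effect of over 75% in size.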 The conditions noted are these: EPAC1 Rap1B BODIPY-GDP exchange fluorescence; series mostly up to 154 µM.
Assay [5] deals with Rap guanine nucleotide exchange factor 4 (Homo sapiens) (UniProt Q8WZA2). Put plainly: Confirmatory qHTS for agonist of cAMP-regulated guanine nucleotide exchange factor 4 (EPAC2) (AID 1645884).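 Further: nucleotide exchange releases bodipy-GDP from Rap1 and this lowers its fluorescence; on the % scale 0 is the no-effect control and ±100 the full control effect; nearly all actives have a fitted effect of over 65% in size.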 The conditions noted are these: EPAC2 GEF activity, Rap1B-BODIPY-GDP fluorescence; series mostly up to 154 µM.
Sequence of Rap guanine nucleotide exchange factor 4 (Homo sapiens) (Q8WZA2 whole entry, looked up): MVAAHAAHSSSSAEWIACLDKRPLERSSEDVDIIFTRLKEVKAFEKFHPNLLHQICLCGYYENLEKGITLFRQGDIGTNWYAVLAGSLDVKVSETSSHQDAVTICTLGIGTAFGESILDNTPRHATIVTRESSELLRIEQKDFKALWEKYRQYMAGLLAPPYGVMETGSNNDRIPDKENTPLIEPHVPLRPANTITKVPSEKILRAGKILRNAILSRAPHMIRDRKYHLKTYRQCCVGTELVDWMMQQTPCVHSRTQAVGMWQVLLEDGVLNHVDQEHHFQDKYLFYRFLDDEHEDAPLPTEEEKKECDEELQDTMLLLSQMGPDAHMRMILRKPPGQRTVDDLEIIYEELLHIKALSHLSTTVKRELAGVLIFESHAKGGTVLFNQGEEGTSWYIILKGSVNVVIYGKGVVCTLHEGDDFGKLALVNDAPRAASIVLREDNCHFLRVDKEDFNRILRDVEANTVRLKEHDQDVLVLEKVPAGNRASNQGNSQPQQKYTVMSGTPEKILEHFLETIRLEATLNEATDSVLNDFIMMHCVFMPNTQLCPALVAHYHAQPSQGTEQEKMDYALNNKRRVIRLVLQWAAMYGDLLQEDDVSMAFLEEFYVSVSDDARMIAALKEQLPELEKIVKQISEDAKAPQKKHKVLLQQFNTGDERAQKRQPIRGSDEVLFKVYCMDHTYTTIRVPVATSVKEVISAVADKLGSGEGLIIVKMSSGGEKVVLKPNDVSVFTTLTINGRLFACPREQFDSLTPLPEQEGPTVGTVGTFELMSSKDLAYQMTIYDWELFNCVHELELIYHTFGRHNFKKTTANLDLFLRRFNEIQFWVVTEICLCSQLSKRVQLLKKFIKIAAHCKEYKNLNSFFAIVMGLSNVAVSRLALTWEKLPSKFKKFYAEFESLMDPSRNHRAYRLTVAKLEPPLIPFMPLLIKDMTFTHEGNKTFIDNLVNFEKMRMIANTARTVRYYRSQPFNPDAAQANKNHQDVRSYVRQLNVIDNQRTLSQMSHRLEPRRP
Assay [6] addresses Rap guanine nucleotide exchange factor 3 (Homo sapiens) (UniProt O95398). Description: Counterscreen qHTS for antagonist of cAMP-regulated guanine nucleotide exchange factor 3 (EPAC1) (AID 1645888).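 Further: fluorescence loss as bound BODIPY-GDP is released from Rap1B; % of control where 0% means no effect.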 The conditions noted are these: Rap1B-BODIPY-GDP nucleotide exchange, fluorescence; series mostly up to 154 µM. In a few lines:
(§1)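 Measured: fluorescence of BODIPY-GDP bound to Rap1B, which falls as exchange proceeds. Conditions include 50 uM competing GDP, 5 and 30 min reads, and a later cAMP challenge for antagonist detection.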
(A counterscreen serves to expose hits that act by an unwanted route or on another target.)

Assay [7] shares this target. Put plainly: Counterscreen qHTS for agonist of cAMP-regulated guanine nucleotide exchange factor 3 (EPAC1) (AID 1645889). Further: % of control where 0% means no effect; nearly all actives have a fitted effect of over 40% in size. The conditions noted are these: EPAC1 Rap1B-BODIPY-GDP exchange, fluorescence; series mostly up to 154 µM. A digest of the protocol:
as §1

Assay [8] is described as follows: qHTS for Inhibitors of the vitamin D receptor (VDR): Hit Validation using a Texas Red Assay (AID 602201). Further: potency means the concentration at half of the fitted maximal effect. The conditions noted are these: VDR coregulator binding, Texas Red fluorescence polarization, agonist-bound VDR ligand-binding domain; series mostly up to 57.1 µM. In a few lines:
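Fluorescence polarization (Ex 595/Em 615 nm) of Texas Red (7 nM) with 1.5 uM VDR-LBD and LG19078 (final concentrations). Compounds were incubated for 2 hours at room temperature.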

Assay [9] concerns the target DNA dC->dU-editing enzyme APOBEC-3G (Homo sapiens) (UniProt Q9HC16). Description: qHTS for inhibitors of Vif-A3G interactions: Validation (AID 588379). Further: 0% is about no effect. The conditions noted are these: Vif-A3G protein interaction assay; series mostly up to 46.1 µM. A digest of the protocol: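 HeLa cells stably expressing Vif and A3G-eYFP, 700 cells/well, incubated overnight at 37 deg C, then exposed to compound overnight at 37 deg C. Inhibition of Vif-mediated degradation read as increased yellow fluorescence (Ex 488/Em 500-530) by laser-scanning cytometry.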

Assay [10] in a line: Confirmation and Secondary Assay for Modulators of Hemoglobin Beta Chain Splicing at IVS2 654 locus (AID 910). Further: % of control where 0% means no effect. The conditions noted are these: HeLa EGFP-654 splicing reporter, GFP fluorescence, 48 h; series mostly up to 46.1 µM. In a few lines:
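HeLa cells stably carrying EGFP interrupted by mutant beta-globin IVS2-654 intron (CMV-driven) were treated with compound for 2 days at 37C; corrected splicing was scored as total peak GFP intensity per well (488 nm excitation, 500-520 nm emission).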

The nature of assay [11]: Confirmation and Secondary Assay for Modulators of Hemoglobin Beta Chain Splicing at IVS2 705 locus (AID 930). Further: % of control where 0% means no effect. The conditions noted are these: HeLa EGFP-705 splicing reporter, GFP fluorescence, 48 h; series mostly up to 46.1 µM. In a few lines: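 HeLa cells stably carrying EGFP interrupted by mutant beta-globin intron 2 (IVS2-705) treated 2 days at 37C with compound; 500 nM antisense PNA as control. Correct splicing read as total peak GFP intensity per well by laser-scanning cytometry.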

Assay [12] concerns the target Phosphoglycerate kinase, glycosomal (Trypanosoma brucei brucei) (UniProt P07378). Put plainly: qHTS for inhibitors of Phosphogylcerate Kinase: Hit Validation Screen (AID 686980). Further: potency means the concentration at half of the fitted maximal effect; nearly all actives have a fitted effect of over 65% in size. The conditions noted are these: TbPGK coupled GAPDH assay, Kinase-Glo luminescence. In a few lines:
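Luminescent ATP detection (Kinase-Glo Plus) follows a 60-minute room-temperature incubation, with wells lacking PGK as controls. Buffer: 100 mM TEA (pH 7.6), 5 mM MgCl2, 0.01% Tween-20. Coupling enzyme GAPDH (100 nM final) supplies unstable 1,3-BPG in-well.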

In assay [13] the target is DNA polymerase iota (Homo sapiens) (UniProt Q9UNA4). Put plainly: qHTS for Inhibitors of Polymerase Iota: Confirmatory Assay for Cherry-picked Compounds (AID 720496). Further: potency means the concentration at half of the fitted maximal effect. The conditions noted are these: Pol iota primer extension, TAMRA/BHQ fluorescence. In a few lines:
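Human Pol iota (10 nM) was preincubated 15 min at room temperature with compound, then started with 50 nM TAMRA/BHQ-2 quenched primer-template substrate. Fluorescence (ex 525/em 598 nm) was read at 0 and 10 min.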

The target of assay [14] is Bifunctional 3'-5' exonuclease/ATP-dependent helicase WRN (Homo sapiens) (UniProt Q14191). Put plainly: qHTS for Inhibitors of WRN Helicase: Confirmatory Assay for Cherry-picked Compounds. (AID 720497). Further: potency means the concentration at half of the fitted maximal effect; nearly all actives have a fitted effect of over 65% in size. The conditions noted are these: WRN helicase DNA unwinding, fluorescence kinetic. A digest of the protocol:
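Confirmatory retest of cherry-picked hits in 1536-well format. Enzyme (20 nM final) sat with compound for 15 min at room temperature before forked duplex substrate (100 nM) and ATP (2 mM) were added, and unwinding was followed kinetically by red fluorescence.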

The target in assay [15] is DNA polymerase kappa (Homo sapiens) (UniProt Q9UBT6). Put plainly: qHTS for Inhibitors of Polymerase Kappa: Confirmatory Assay for Cherry-picked Compounds (AID 720501). Further: potency means the concentration at half of the fitted maximal effect. The conditions noted are these: purified Pol-kappa, fluorescent strand-displacement substrate. In a few lines:
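Human Pol-kappa, dispensed at 10 nM, was preincubated with compounds for 15 min at room temperature. Reactions were started with primer/template substrate (50 nM final) carrying a TAMRA reporter strand and BHQ-2-quenched template, and fluorescence (ex 525/em 598 nm) was read at 0 and 10 min.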

Assay [16] addresses RecQ-like DNA helicase BLM (Homo sapiens) (UniProt P54132). Put plainly: qHTS for Inhibitors of WRN Helicase: BLM Helicase Counterscreen for WRN Inhibitors (AID 720503). Further: potency means the concentration at half of the fitted maximal effect; nearly all actives have a fitted effect of over 60% in size. The conditions noted are these: Recombinant BLM helicase DNA unwinding, red fluorescence. A digest of the protocol: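 BLM at 1 nM was preincubated with compound for 15 min at room temperature in 25 mM Tris-HCl pH 8.0, 50 mM NaCl, 2 mM MgCl2, 1 mM DTT and 0.01% Tween-20. Unwinding was started with 100 nM DNA and 2 mM ATP (final). Fluorescence (ex 525/em 598 nm) was read twice, 15 min apart, and normalized to enzyme-free and DMSO controls.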

Sequence of Cytochrome P450 3A4 (Homo sapiens) (P08684 whole entry, looked up): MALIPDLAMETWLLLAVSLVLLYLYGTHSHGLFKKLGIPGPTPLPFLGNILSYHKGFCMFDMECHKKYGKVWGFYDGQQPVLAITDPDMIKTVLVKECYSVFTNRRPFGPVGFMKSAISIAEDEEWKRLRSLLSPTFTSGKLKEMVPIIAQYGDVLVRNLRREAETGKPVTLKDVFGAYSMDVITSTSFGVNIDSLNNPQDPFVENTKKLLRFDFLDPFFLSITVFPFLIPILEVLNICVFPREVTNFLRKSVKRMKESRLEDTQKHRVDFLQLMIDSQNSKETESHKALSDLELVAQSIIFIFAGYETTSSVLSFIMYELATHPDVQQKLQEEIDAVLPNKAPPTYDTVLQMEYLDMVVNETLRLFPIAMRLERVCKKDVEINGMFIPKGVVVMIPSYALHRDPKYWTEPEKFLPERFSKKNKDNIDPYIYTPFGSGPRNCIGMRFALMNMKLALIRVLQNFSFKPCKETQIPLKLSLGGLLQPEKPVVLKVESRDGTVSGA
Sequence of Phosphoglycerate kinase, glycosomal (Trypanosoma brucei brucei) (P07378 whole entry, looked up): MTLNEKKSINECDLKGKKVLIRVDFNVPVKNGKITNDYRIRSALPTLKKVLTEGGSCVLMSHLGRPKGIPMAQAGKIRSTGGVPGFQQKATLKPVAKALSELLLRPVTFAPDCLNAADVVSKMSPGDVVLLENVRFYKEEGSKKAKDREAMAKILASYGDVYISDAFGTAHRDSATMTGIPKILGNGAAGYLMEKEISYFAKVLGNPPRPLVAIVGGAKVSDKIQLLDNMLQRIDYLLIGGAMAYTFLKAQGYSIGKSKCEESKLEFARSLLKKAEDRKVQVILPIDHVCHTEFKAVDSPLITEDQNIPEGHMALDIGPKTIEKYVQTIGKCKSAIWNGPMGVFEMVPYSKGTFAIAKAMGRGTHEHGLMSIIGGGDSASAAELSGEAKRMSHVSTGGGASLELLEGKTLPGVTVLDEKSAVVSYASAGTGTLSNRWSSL
Sequence of RecQ-like DNA helicase BLM (Homo sapiens) (P54132 whole entry, looked up): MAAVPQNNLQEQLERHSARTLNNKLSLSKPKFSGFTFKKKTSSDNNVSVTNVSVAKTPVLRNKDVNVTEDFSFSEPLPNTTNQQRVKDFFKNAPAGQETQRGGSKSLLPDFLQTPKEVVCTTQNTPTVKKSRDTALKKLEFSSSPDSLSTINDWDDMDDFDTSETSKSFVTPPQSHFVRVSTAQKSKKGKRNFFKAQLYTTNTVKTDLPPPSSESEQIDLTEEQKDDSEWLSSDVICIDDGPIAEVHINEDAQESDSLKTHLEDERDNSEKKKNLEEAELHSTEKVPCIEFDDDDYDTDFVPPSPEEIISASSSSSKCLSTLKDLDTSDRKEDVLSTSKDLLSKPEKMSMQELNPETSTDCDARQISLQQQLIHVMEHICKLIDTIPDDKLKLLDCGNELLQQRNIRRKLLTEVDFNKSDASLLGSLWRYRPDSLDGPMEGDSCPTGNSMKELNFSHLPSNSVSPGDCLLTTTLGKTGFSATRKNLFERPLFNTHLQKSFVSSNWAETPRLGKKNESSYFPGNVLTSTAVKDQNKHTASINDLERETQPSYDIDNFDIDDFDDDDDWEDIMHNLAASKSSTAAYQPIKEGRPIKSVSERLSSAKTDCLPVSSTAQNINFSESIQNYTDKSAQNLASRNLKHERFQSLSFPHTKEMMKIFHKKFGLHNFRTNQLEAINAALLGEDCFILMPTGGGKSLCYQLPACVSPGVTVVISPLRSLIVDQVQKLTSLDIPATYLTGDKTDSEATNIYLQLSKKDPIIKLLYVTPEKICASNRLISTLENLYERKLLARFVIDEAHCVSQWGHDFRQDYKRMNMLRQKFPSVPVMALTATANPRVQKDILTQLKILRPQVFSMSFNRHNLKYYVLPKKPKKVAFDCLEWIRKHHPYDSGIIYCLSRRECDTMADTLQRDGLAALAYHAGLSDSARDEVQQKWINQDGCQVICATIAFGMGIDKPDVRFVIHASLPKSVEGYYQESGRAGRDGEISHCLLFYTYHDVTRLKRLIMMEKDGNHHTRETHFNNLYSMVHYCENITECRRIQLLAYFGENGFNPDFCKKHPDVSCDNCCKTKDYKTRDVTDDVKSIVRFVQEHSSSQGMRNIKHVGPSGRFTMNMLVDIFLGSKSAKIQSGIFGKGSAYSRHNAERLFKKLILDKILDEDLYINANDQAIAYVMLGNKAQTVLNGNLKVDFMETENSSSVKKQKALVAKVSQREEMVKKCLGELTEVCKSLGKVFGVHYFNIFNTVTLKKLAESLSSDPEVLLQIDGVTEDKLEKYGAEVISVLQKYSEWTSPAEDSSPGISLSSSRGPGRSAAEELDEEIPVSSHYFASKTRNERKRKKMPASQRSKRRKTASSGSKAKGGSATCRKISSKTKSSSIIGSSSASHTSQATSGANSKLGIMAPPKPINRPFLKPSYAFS
Sequence of DNA polymerase iota (Homo sapiens) (Q9UNA4 whole entry, looked up): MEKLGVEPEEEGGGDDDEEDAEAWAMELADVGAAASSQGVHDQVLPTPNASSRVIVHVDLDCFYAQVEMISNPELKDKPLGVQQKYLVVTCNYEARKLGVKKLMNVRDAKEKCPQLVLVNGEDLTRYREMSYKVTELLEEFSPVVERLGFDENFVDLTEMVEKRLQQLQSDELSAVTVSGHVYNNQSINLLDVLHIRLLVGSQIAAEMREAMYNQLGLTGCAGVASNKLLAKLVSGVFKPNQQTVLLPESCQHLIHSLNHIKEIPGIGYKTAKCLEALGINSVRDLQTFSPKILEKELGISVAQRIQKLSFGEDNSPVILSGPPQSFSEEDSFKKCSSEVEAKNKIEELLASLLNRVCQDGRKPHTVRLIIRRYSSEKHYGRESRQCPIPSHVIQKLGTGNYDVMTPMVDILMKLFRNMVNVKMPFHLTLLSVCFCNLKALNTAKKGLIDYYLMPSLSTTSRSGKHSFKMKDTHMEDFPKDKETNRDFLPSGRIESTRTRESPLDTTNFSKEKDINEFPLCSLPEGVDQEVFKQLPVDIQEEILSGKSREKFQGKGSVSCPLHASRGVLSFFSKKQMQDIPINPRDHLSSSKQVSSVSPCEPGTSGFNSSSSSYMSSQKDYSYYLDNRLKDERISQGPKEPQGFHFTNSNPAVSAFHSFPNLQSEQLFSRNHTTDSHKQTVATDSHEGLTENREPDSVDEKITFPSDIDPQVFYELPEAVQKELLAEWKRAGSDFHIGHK

Take `CC(C)Cn1c(N)c(C(=O)COC(=O)c2cc(-c3ccco3)nc3ccccc23)c(=O)n(C)c1=O`: the values for the Potency in assay [1] and in assay [3] were 15.8 µM (active) and 30.1 µM (active), respectively. Also, the outcome in assay [2] was inactive. For the same molecule, the Potency entry in [4], in assay [5], in assay [6] and in assay [7] was “inactive” each time.

For the molecule `O=C1ON=C(c2ccccc2)/C1=C/c1ccc(-c2ccccc2[N+](=O)[O-])o1`, the Potency is 4.47 µM (active) in [8] and 37.9 µM (active) in [3]. The Potency entry in assay [4], in [5] and in assay [6] was “inactive” throughout.

On to `COc1ccc(/C=C2/C(=O)N(CC3CCCO3)C(=S)N2C)c(OC)c1` (configuration not stated), for which, in assay [3], the Potency is 84.9 µM (active). Moreover, the Potency result in [4], in assay [5] and in [7] was “inactive” throughout.

In the case of `O=C(c1ccco1)N1N=C2CCCCCC2C1(O)C(F)(F)F` (configuration not stated), the Potency result in [3], in assay [4], in [5] and in [7] was “inactive” each time.

With `COc1ccc(NS(=O)(=O)c2cc(N)ccc2N2CCCCC2)cc1`, the Potency result in assay [3], in [4], in assay [5] and in assay [7] was “inactive” throughout.

Take `O=c1cc2oc3cc(O)c(O)cc3c(-c3ccccc3[N+](=O)[O-])c-2cc1O`: the Potency in assay [3] is 10.7 µM (active). Further, the Potency entry in [4], in assay [5] and in assay [7] was “inactive” throughout.

`Cc1cc(C)c2nc(N3C(=O)C(O)=C(C(=O)c4ccco4)C3c3cccc(O)c3)sc2c1` (configuration not stated): in [3], the Potency was 26.9 µM (active). The Potency result in [4], in assay [5] and in assay [7] was “inactive” in each case.

Regarding `COc1ccc(C2OCC3(COC(C)=O)C(C)C=C(C)C2C3C)cc1` (configuration not stated), in assay [9], the outcome was inactive. Besides, the Potency entry in assay [3], in [4] and in assay [5] was “inactive” each time.

With `COc1cc(C)c2c(=O)cc(-c3ccccc3)oc2c1`, the Potency in assay [1] was 12.6 µM (active). The outcome in assay [2] was inactive. Besides, the Potency entry in assay [10], in [11], in assay [3], in [4] and in assay [5] was “inactive” in each case.

As to `O=c1ccc2c(-c3ccccc3S(=O)(=O)O)c3ccc(O)c(O)c3oc-2c1O`, the Potency in [12] is 0.366 µM (active); in [13], 0.597 µM (active); in assay [14], 0.541 µM (active); in [15] it was 1.06 µM (active); in assay [16] it was 0.136 µM (active); in assay [3] it was 7.94 µM (active). Also, the Potency entry in [4] is “inactive”. The activation was -12% [at 17.1 µM, percent relative to cAMP agonist control] in assay [5] and -15.5% [at 30.8 µM] in assay [7]. The activity change, negative = inhibition in [6] was -28.7% [at 30.8 µM].

Consider `Cc1ccc(C(=O)C=Cc2ccc3c(c2)OCO3)c(C)c1`, for which the Potency entry in assay [3] and in [4] was “inactive” each time. Besides, the activation in assay [5] was -0.688% [at 17.1 µM, percent relative to cAMP agonist control]; in assay [7], 12.3% [at 30.8 µM].
